Bioassay records from PubChem.
In the library only some 2.3% were active in any assay of this set; here they are far more common.
Tau fibril ThT = qHTS for Inhibitors of Tau Fibril Formation, Thioflavin T Binding; Microtubule-associated protein tau (Homo sapiens), P10636; recombinant tau K18 P301L, heparin-induced fibrillization, ThT fluorescence; Potency, µM (titrated, usually from 57.4 µM), without a hit: at the highest dose activity, negative = inhibition, actives largely listed as inhibitors; actives 2.1% (n = 270,000); AID 1460, 2008; also: potency is read from the fitted curve at half-maximal effect; nearly all actives have a fitted effect of over 55% in size
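Aggregation was driven by heparin (20 uM final) acting on recombinant tau […] bearing P301L in 100 mM sodium acetate pH 7; fibrils were detected with Thioflavin T.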
Tau fibril FP = qHTS for Inhibitors of Tau Fibril Formation, Fluorescence Polarization; Microtubule-associated protein tau (Homo sapiens), P10636; K18 P301L tau heparin fibrillization, Alexa594 FP, 6 h; Potency, µM (top dose mostly 57.7 µM), without a hit: at the highest dose activity, negative = inhibition, actives largely listed as inhibitors; actives 0.39% (n = 280,000); also: potency is read from the fitted curve at half-maximal effect; nearly all actives have a fitted effect of over 55% in size
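Quantitative HTS format: compounds meet 15 uM recombinant K18 P301L tau and Alexa 594-tau tracer in 100 mM sodium acetate pH 7; 20 uM heparin triggers fibrillization at 37 C over 6 hr; FP gives the signal.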
Coupling enz = qHTS Assay for Inhibitors of Fructose-1,6-bisphosphate Aldolase from Giardia Lamblia: Coupling assay counterscreen | activity change, negative = inhibition, % at 58.2 µM, hits read low | coupling enzyme system counterscreen, AmpLite Red fluorescence | actives 0.67% (n = 290,000) | AID 2472, 2010; in the data active = activity change below about -30%
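Fluorescence at 525 nm excitation and 598 nm emission measured inhibition of the coupled detection system without aldolase. Compounds (at 57.5 uM final) were preincubated 10 min at room temperature with coupling enzyme reagent before a 20 min substrate/AmpLite Red step.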
USP1-UAF1 inh = Inhibitors of USP1/UAF1: Primary Screen; Ubiquitin carboxyl-terminal hydrolase 1 (Homo sapiens), O94782; recombinant USP1/UAF1, Ub-Rhodamine cleavage fluorescence; Potency, µM (titrated, usually from 57.1 µM), inactives show at the top dose activity change, negative = inhibition, hits mostly inhibitors; actives 0.23% (n = 390,000); also: potency is read from the fitted curve at half-maximal effect; nearly all actives have a fitted effect of over 60% in size
Target sequence (O94782 whole entry, looked up): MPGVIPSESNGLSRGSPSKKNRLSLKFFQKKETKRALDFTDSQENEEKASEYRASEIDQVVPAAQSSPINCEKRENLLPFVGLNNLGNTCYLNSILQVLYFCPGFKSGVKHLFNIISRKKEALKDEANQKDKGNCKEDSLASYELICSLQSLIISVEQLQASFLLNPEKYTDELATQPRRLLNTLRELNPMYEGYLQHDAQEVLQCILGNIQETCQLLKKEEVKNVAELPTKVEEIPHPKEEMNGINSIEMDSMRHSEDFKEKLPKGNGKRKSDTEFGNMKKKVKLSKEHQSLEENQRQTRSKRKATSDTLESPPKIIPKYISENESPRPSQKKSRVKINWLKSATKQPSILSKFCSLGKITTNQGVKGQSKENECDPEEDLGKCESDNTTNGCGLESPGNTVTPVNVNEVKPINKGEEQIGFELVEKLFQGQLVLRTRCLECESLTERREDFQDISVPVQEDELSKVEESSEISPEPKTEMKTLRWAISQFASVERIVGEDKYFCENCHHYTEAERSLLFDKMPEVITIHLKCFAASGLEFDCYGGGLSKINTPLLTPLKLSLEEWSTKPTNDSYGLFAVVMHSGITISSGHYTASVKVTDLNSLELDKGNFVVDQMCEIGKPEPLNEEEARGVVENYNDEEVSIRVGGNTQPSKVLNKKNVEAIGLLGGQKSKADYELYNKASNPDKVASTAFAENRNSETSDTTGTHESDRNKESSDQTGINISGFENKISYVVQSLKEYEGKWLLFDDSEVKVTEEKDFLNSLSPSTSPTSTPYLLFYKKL
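Step one: compound is pinned into 1nM USP1/UAF1 in HEPES pH 7.8 buffer with TCEP. Step two: 15 min room-temperature incubation. Step three: Ub-Rho (150nM final) starts cleavage, tracked by fluorescence over six one-minute reads.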
Tau fluor counter = Counterscreen qHTS for Inhibitors of Tau Fibril Formation, Fluorescence Polarization. Potency, µM (top dose mostly 57.7 µM), for the others: top-dose activity change, negative = decrease. actives 0.93% (n = 280,000). tau K18 P301L (four-repeat tau fragment) Alexa594 fluorescence, heparin fibrillization. AID 1463, 2008; also: potency is read from the fitted curve at half-maximal effect; nearly all actives have a fitted effect of over 55% in size
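Human K18 P301L tau (15 uM unlabeled plus 0.24 uM Alexa 594-labeled, final) in 100 mM sodium acetate pH 7 was mixed with compound and 20 uM heparin and incubated 6 hr at 37 C.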
* marks the source's active call; other numbers are inactive results; u = inconclusive; x = no result given; [ ] = dose if it differs, or a comment. Unless noted, calls follow the shape of the dose curve; as a rule, active = well fitted curve in the direction sought with a large enough effect; inconclusive = small, poorly fitted or top-dose-only effect, or another doubt; inactive = no such curve, though single readings can be large; an effect the other way counts as inactive or inconclusive. % is scaled to controls: 0 for no effect and ±100 for the full control effect.

SMILES	Tau fibril ThT	Tau fibril FP	Coupling enz	USP1-UAF1 inh	Tau fluor counter
CCN(C(=O)C(NS(=O)(=O)c1cccc2nsnc12)c1ccccc1)c1ccccc1 (centres undefined)	-11.2%	1.6%	x	-6.4%	-20.1%
Cc1[nH]c2ccccc2c1/C=N/Nc1ccc([N+](=O)[O-])cc1S(=O)(=O)Nc1ccc(Cl)cc1	3.16µM*	1.6%	-0.1	-6.1%	3.16µM*[quencher]
O=C1C=C(N(CCO)Cc2ccccc2)c2ccccc2C1=O	12.6µM*	u	-74.8*	3.55µM*	-27.5%
COc1cccc(NC(=O)Nc2ccc3c(c2)N(C)C(=O)CS3)c1	u	2.1%	-5.6	-9.0%	14.1µM*[quencher]
COc1ccc(Nc2sc(C(=O)c3ccc(Cl)cc3)c(N)c2C(=O)Nc2ccccc2OC)cc1	22.4µM*	-1.8%	-0.2	-11.9%	u
O=C(NCc1ccccc1Cl)c1ccc(-n2cnc3cccnc32)cc1	-17.1%	-13.6%	x	-8.1%	-20.9%
COc1ccccc1C1CCN(c2cc(O)ccc2[N+](=O)[O-])CC1	20µM*	u	-1.0	-9.7%	u
COc1ccc(-c2nc3cnc(N4CCOCC4)nc3n(-c3ccc(OC)cc3)c2=O)cc1	x	x	-1.2	x	x
O=C(Nc1ccccc1)Nc1ccc(Cl)c([N+](=O)[O-])c1	u	u	-0.4	-4.1%	11.2µM*[quencher]
COC(=O)c1c(-c2cccs2)csc1NC(=O)COc1ccccc1	20µM*	u	x	-22.4%	u
Cc1ccc(S(=O)(=O)/N=C2/NC(=O)/C(=C/c3cc([N+](=O)[O-])ccc3O)S2)cc1	x	x	16.6	28.2µM*	x
CCN1C(=O)/C(=C\C=C2/C=CC=CN2CC)SC1=S	14.1µM*	u	-31.0*	u	-22.0%
O=C1C(O)=C(O)C(=O)c2ccccc21	x	x	x	15.8µM*	x
COc1ccc(C(C[N+](=O)[O-])c2c(C)[nH]n(-c3ccccc3)c2=O)cc1 (centres undefined)	x	x	-39.1*	u	x
CCCCCCc1cc2cc(S(=O)(=O)c3ccc(F)cc3)c(=O)oc2cc1O	-2.7%	3.4%	1.4	-4.7%	-18.1%
O=C(Nc1ccc2cn[nH]c2c1)c1c(Cl)cccc1Cl	-10.9%	-4.5%	-8.5	1.8%	-10.9%
O=C1SC(Cc2ccccc2)C(=O)N1c1ccccc1 (centres undefined)	-8.2%	0.6%	2.7	8.7%	-5.9%
O=C1CCSC2(C(=O)N(Cc3ccc(F)cc3)c3ccccc32)N1c1ccc(Cl)cc1 (centres undefined)	u	u	x	-18.4%	-24.0%
O=C(Nc1cccc(C(F)(F)F)c1)Oc1ccc(Cl)c2cccnc12	-14.7%	20µM*	-10.0	-17.9%	u
CCCc1ccc(OC(C)C(=O)Nc2sc3c(c2C(=O)OC)CCCCC3)cc1 (centres undefined)	u	-15.4%	x	u	-9.4%
COc1ccc2nc(N=NC3=C(O)CC(C)(C)CC3=O)sc2c1	15.8µM*	3.3%	1.6	-22.2%	-21.8%
CN1/C(=C/C2CC(=O)N(c3cccc4ccccc34)C2=O)C(C)(C)c2ccccc21 (centres undefined)	u	-2.5%	-2.5	-22.0%	-17.4%
CC(=O)N1CCN(C(=S)c2ccc(N(C)C)cc2)CC1	-0.3%	-6.2%	5.5	-20.1%	-2.2%
C=CC[n+]1c(-c2ccc(Cl)cc2Cl)csc1Nc1c(C)n(C)n(-c2ccccc2)c1=O	u	-2.8%	0.8	-23.5%	-25.8%
COc1ccccc1CNC(=O)CSc1nnc(C)c2c(C)n(-c3ccccc3)nc12	u	-4.0%	x	-8.2%	-14.1%
SMILES	Tau fibril ThT	Tau fibril FP	Coupling enz	USP1-UAF1 inh	Tau fluor counter
COc1ccccc1N1C(=O)CC(Nc2ccc(N3CCOCC3)cc2)C1=O (centres undefined)	28.2µM*	-7.2%	-23.2	u	-20.0%
Cc1ccc(NC(=O)COC(=O)c2ccc([N+](=O)[O-])s2)c(C)c1	-5.2%	13.6%	3.7	-20.4%	-5.9%
COc1cc(/C=C2\S/C(=N/S(=O)(=O)c3ccc(C)cc3)NC2=O)c([N+](=O)[O-])cc1OC	14.1µM*	u	10.2	-14.1%	u
COc1cccc(-c2nc(NC3CC3)c3ccccc3n2)c1	x	x	-2.4	x	x
CC(=O)Nc1ccc(S(=O)(=O)Nc2cccc(-c3nc4cc(C)ccc4o3)c2)cc1	x	x	x	-20.2%	x
COC(=O)\C(C(C)=O)=C(/C=C/C=C/C=C/N(C)C)N(C)C	15.8µM*	u	-10.6	-21.0%	-24.2%
CCN(CC)S(=O)(=O)c1ccc(C(=O)NCCOC(=O)c2ccc(F)cc2F)cc1	x	x	-0.2	9.1%	x
Cc1ccc(Cn2c(/C=C/c3ccco3)nc3ccccc32)cc1	25.1µM*	u	-2.3	-10.2%	u
C[C@H](CCC(=O)NCC(=O)O)C1CC[C@H]2[C@H]3C(C[C@H](O)[C@]12C)[C@@]1(C)CC[C@@H](O)C[C@H]1C[C@H]3O (some centres undefined)	-2.6%	-3.4%	x	x	-3.9%
NS(=O)(=O)c1ccc(-c2ccc(/C=N/Nc3ccc(C(=O)O)cc3)o2)cc1	x	5.6%	-6.7	u	u
COc1ccc(-c2cc(C(=O)NC3=NCCS3)c3ccccc3n2)cc1OC	-15.8%	-11.1%	-3.4	-20.0%	u
CCOc1cc(/C=N/N=C2/NC(=O)C(CC(=O)O)S2)ccc1OCc1ccc(Cl)cc1Cl (centres undefined)	u	-0.7%	15.0	-10.3%	7.9%
COC1=C/C(=C/c2c(N)n3nc(-c4ccc(C)cc4)sc3nc2=O)C=CC1=O	10µM*	1.3%	7.9	-19.8%	u
COc1cccc(NC(=S)N(CCc2c(C)[nH]c3ccc(C)cc23)Cc2cccs2)c1	-2.8%	6.0%	2.9	-5.9%	-8.4%
NC(=O)C1(N2CCCCC2)CCN(C(=O)Nc2ccccc2C(F)(F)F)CC1	7.3%	-13.9%	-34.5*	5.4%	1.7%
CN1CCN(c2nc3c(S(=O)(=O)c4ccc(Cl)cc4)nnn3c3ccsc23)CC1	-1.9%	-2.2%	x	-13.6%	-16.4%
CCC(CO)Oc1cc(NCc2cccnc2)c2ncn(C(C)C)c2c1 (centres undefined)	x	x	x	-23.3%	x
Cc1ccc2c(c1)/C(=C/c1ccco1)C(=O)N2	11.2µM*	2.6%	-0.7	-17.2%	-21.4%
Cc1ccc(C(=O)/C=C/c2cn(CC(O)CN3CCOCC3)c3ccccc23)cc1 (centres undefined)	u	5.8%	-1.7	-23.4%	-22.7%
CC(C)(C)OC(=O)C1=NOC2(C=CC(=O)C=C2)C1	12.6µM*	u	2.9	x	-11.0%
O=C(O)c1cccc(S(=O)(=O)Nc2ccc([N+](=O)[O-])cc2O)c1	-25.4%	u	9.7	-1.8%	-24.3%
N#Cc1c[nH]n2c(=O)c3c(nc12)CCCC3	-4.3%	-0.3%	0.2	x	-3.3%
